Drawing on PubChem BioAssay (NCI), this text covers growth for 40 compounds.

About 83,000 compounds went through this panel and 20% of them were active in at least one assay; those are over-represented in the sample as a whole.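 Growth was measured after 48 h exposure to one concentration of compound in 96-well plates. Values under 10 count as active.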 Calls of active or inactive are those of the source.

For this experiment, the system named is HL-60(TB) leukemia. The experiment in a line: NCI-60 one-dose screen, 48 h (100 = growth as untreated, 0 = no growth, -100 = all killed). Particulars: 10 µM unless noted.
As to `COc1cc2c(cc1OC)-c1ccc3cc4c(cc3c1N(CCCN1CCCCC1)C2)OCO4`, the growth is 37.1% (inactive).
In the case of `COc1cc(OC)cc(-c2n/c(=C\c3c(O)[nH]c4ccc(OC)cc34)cc3c2=Nc2ccccc2-3)c1` it was 80% (inactive).
In the case of `CCN(CC)c1ccc(C(O)C2=CC(=O)c3ccccc3C2=O)cc1` (stereo not given) it was -1.99% (active); in that of `Cc1cccc(-c2nc(N(C)c3ccc4ncsc4c3)c3ccccc3n2)n1`, 50.4% (inactive); in that of `CC[C@H](C)[C@@H]1NC(=O)[C@H]([C@@H](C)O)NC(=O)C(Cc2ccccc2)NC(=O)[C@@H]2CCCN2C(=O)C(C(C)C)NC(=O)C(Cc2ccccc2)NC(=O)CNC(=O)[C@@H]2CCCN2C1=O` (stereo not given in full), 5.19% (active).
For the compound `Cc1nc(Sc2nc3ccc([N+](=O)[O-])cc3s2)sc1C`, the growth was -41.7% (active).
The value for `CS(=O)(=O)Nc1cc(-c2ccc3ncnc(Nc4ccc5c(cnn5Cc5ccccc5F)c4)c3c2)cnc1Cl` was 22.7% (inactive); that for `COc1cccc(-c2nn(C(C)(C)C)cc2-c2ccnc(NCCCNS(=O)(=O)c3cccc4ccccc34)c2)c1` was 104% (inactive).
Take `C[C@@H]1CC[C@@H]2[C@@H]1[C@H](OC(=O)/C=C/c1ccccc1)[C@]1(C3CCCCC3)C[C@@H](OC(=O)CO)[C@@]2(C)O1`: the growth was 74.5% (inactive).
In the case of `CCOC(=O)c1ccc(NC(=O)CSC(N)=O)cc1` it was 93.2% (inactive).
For `NC(=O)N/N=C\c1ccco1`, the growth was 102% (inactive).
The value for `C=C(CO)[C@@H]1CC[C@]2(COC3CCCCO3)CC[C@]3(C)[C@H](CC[C@@H]4[C@@]5(C)C=C(C=O)C(=O)C(C)(C)[C@@H]5CC[C@]43C)[C@@H]12` (stereo not given in full) was -59.8% (active); that for `COc1ccc2c(c1)c(-c1ccc(-c3cn(C)c4ccc(OC)cc34)[nH]1)cn2C` was -24.7% (active); that for `CCC(=O)Sc1ccccc1C(=O)Nc1ccc(Cl)cc1` was 37.6% (inactive).
In the case of `CCOC(=O)CCC[P+](c1ccccc1)(c1ccccc1)c1ccccc1` it was 37.7% (inactive).
The value for `CC1(C)CC[C@]2(C(=O)O)CC[C@]3(C)[C@H](CC[C@@H]4[C@@]5(C)CCC(=O)C(C)(C)[C@@H]5CC[C@]43C)[C@H]2[C@H]1OC(=O)C(F)(F)F` was -23.4% [100 µM] (active); that for `COc1cc(C2C(C(=O)OCc3ccccc3)=C(C)NC(C)=C2C(=O)OCc2ccccc2)cc(OC)c1OC` was 5.01% (active); that for `CC(C)CCN(CCC(C)C)CC(O)c1cc2c(c3ccccc13)CCCC2` (stereo not given) was 78.6% (inactive).
`Clc1cccc(Nc2nc(Nc3cnc4ccccc4c3)c3[nH]cnc3n2)c1`: the growth was 121% (inactive).
Take `C=C(CNCCc1ccc(O)cc1)[C@@H]1CC[C@]2(COC3CCCCO3)CC[C@]3(C)[C@H](CC[C@@H]4[C@@]5(C)CCC(NCCO)C(C)(C)[C@@H]5CC[C@]43C)[C@@H]12` (stereo not given in full): the growth is -59.5% (active).
For `COc1cc(/C=N/Nc2ncnc3c2c(C)nn3-c2ccc(F)cc2)ccc1O`, the growth was 98.3% (inactive).
Take `C=C(C)C1CCC2(C(=O)O)CCC3(C)C(CCC4C5(C)CCC(O)C(C)(C)C5CCC43C)C12` (stereo not given): the growth is -40% (active).
On to `CCNC(=O)c1[nH]cc(-c2ccc(OC)cc2)c1-c1cc(OC)cc(OC)c1`, for which the growth is 82.1% (inactive).
In the case of `N#CC1=C(N)Oc2c(c(N)nn2-c2ccccc2)C1c1ccc(Cl)cc1Cl` (stereo not given) it was 96.5% (inactive).
In the case of `C/C(=C\c1ccccc1)C(O)C(=O)c1nc2ccc([N+](=O)[O-])cc2[nH]c1=O` (stereo not given) it was 83% (inactive); in that of `c1ccc(Nc2nc(Nc3ccccc3)nc(Nc3ccccc3)n2)cc1`, 63.8% (inactive); in that of `COc1ccc(-c2cncnc2N)cc1OC`, 95.8% (inactive).
The value for `Nc1ncnc2c1ccn2-c1cccc(NC(=O)c2ccc(N3CCOCC3)c(C(F)(F)F)c2)c1` was 54.1% (inactive); that for `Oc1c(C(Nc2ccccc2Br)c2ccccc2)ccc2cccnc12` (stereo not given) was -17.8% (active); that for `COc1ccc(/C=C/C(=O)c2ccc(Nc3nc(NCCO)nc(Nc4ccc(Cl)cc4)n3)cc2)cc1` was 94% (inactive).
For `COC(=O)/C=C/c1cc(OC(C)=O)c2c(c1)C(C(=O)OC)C(c1ccc(OC(C)=O)c(OC(C)=O)c1)O2` (stereo not given), the growth is -35% (active).
In the case of `COc1ccc(/C(C)=N/NS(=O)(=O)c2ccc(C)cc2)cc1OC` it was 97.6% (inactive); in that of `CC1OC2CC(=O)OC2C2=C1C(=O)c1c(O)c3c(c(O)c1C2=O)C1CC(O)C3(O)C(C)O1` (stereo not given), -26.7% (active).
In the case of `CC(C)(C)c1nc(-c2ccc(O)c(O)c2)cs1` it was -5.29% (active); in that of `O=C(O)c1cn(C2CC2)c2cc(N3CCN(C(=O)Nc4nc(-c5ccc(Cl)cc5)cs4)CC3)c(F)cc2c1=O`, -26.2% (active); in that of `CC1(C)N=C(N)N=C(N)N1c1cccc(CCc2ccccc2)c1`, 32.4% (inactive).
In the case of `C#CCOCC1CN(C)C(=O)O1` (stereo not given) it was 89.4% (inactive); in that of `CCCCS(=O)(=O)c1cc(Nc2ccc(O)c3c2C(=O)c2ccccc2C3=O)ccc1C`, 75% (inactive).
On to `CCOC(=O)c1cc2c(n1Cc1cc(OC)cc(OC)c1)-c1oncc1CCC2`, for which the growth was 5.41% (active).
In the case of `CCCO/N=C/c1ccccn1` it was 94.8% (inactive).
